# Test results published in PubChem BioAssay (NCI).
# Several values for one entry are separate records, joined by “and”; a condition that tells them apart may be missing. Equal values may be shown once. The panel holds about 83,000 compounds, 20% with a hit somewhere; the sample as a whole holds those more often.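 How to read the values: 0–100, growth inhibition (40 = 60% inhibited); 0, no net growth; -100 to 0, cell death (-40 = 40% of starting cells died; -100 = all dead).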 Activity calls are given as the source filed them. Rule for the calls: active = growth percent below 10; inactive = the rest.
# Key:
# Assay in all cases: NCI-60 one-dose screen, 48 h (100 = growth as untreated, 0 = no growth, -100 = all killed)
# SK-MEL-2 melanoma = tested on: SK-MEL-2 melanoma
# EKVX NSCLC = conditions: 10 µM unless noted
# SN12C renal = tested on: SN12C renal
# UO-31 renal = tested on: UO-31 renal
# TK-10 renal = tested on: TK-10 renal
# ACHN renal = tested on: ACHN renal
# CAKI-1 renal = tested on: CAKI-1 renal
# A498 renal = conditions: 10 µM unless noted
# CCRF-CEM leukemia = conditions: 10 µM unless noted
# MOLT-4 leukemia = conditions: 10 µM unless noted
structure (smiles),measurement,setting,value
COC(=O)c1ccccc1Cl,growth,SK-MEL-2 melanoma; 10 µM unless noted,108% (inactive)
same,growth,EKVX NSCLC,99.9% (inactive)
same,growth,SN12C renal; 10 µM unless noted,105% (inactive)
same,growth,UO-31 renal; 10 µM unless noted,93.8% (inactive)
same,growth,TK-10 renal; 10 µM unless noted,97.1% (inactive)
same,growth,ACHN renal; 10 µM unless noted,106% (inactive)
same,growth,CAKI-1 renal; 10 µM unless noted,99.6% (inactive)
same,growth,A498 renal,88.8% (inactive)
same,growth,CCRF-CEM leukemia,100% (inactive)
C/C=C(/C(=O)NC(N)=O)C(C)C,growth,SK-MEL-2 melanoma; 10 µM unless noted,109% (inactive)
same,growth,EKVX NSCLC,112% (inactive)
same,growth,SN12C renal; 10 µM unless noted,102% (inactive)
same,growth,UO-31 renal; 10 µM unless noted,100% (inactive)
same,growth,TK-10 renal; 10 µM unless noted,117% (inactive)
same,growth,ACHN renal; 10 µM unless noted,110% (inactive)
same,growth,CAKI-1 renal; 10 µM unless noted,104% (inactive)
same,growth,A498 renal,102% (inactive)
same,growth,CCRF-CEM leukemia,111% (inactive)
same,growth,MOLT-4 leukemia,92.3% (inactive)
Cc1ccc(S(=O)(=O)n2ccnc2)cc1,growth,SK-MEL-2 melanoma; 10 µM unless noted,96.7% (inactive)
same,growth,EKVX NSCLC,90.7% (inactive)
same,growth,SN12C renal; 10 µM unless noted,107% (inactive)
same,growth,UO-31 renal; 10 µM unless noted,89.9% (inactive)
same,growth,TK-10 renal; 10 µM unless noted,93% (inactive)
same,growth,ACHN renal; 10 µM unless noted,104% (inactive)
same,growth,CAKI-1 renal; 10 µM unless noted,75.3% (inactive)
same,growth,A498 renal,96.5% (inactive)
same,growth,CCRF-CEM leukemia,120% (inactive)
same,growth,MOLT-4 leukemia,138% (inactive)
OCCSc1ccc(Cl)cc1,growth,SK-MEL-2 melanoma; 10 µM unless noted,109% (inactive) and 90.7% (inactive)
same,growth,EKVX NSCLC,100% (inactive) and 89.4% (inactive)
same,growth,SN12C renal; 10 µM unless noted,104% (inactive) and 93% (inactive)
same,growth,UO-31 renal; 10 µM unless noted,95.9% (inactive) and 85.7% (inactive)
same,growth,TK-10 renal; 10 µM unless noted,87.7% (inactive)
same,growth,ACHN renal; 10 µM unless noted,99.6% (inactive) and 95.1% (inactive)
same,growth,CAKI-1 renal; 10 µM unless noted,107% (inactive) and 91.1% (inactive)
same,growth,A498 renal,107% (inactive) and 88.9% (inactive)
same,growth,CCRF-CEM leukemia,119% (inactive) and 96.7% (inactive)
O=c1ccn2c(n1)OC1CC2OC1COC(c1ccccc1)(c1ccccc1)c1ccccc1 (centres undefined),growth,SK-MEL-2 melanoma; 10 µM,113% (inactive)
same,growth,SK-MEL-2 melanoma; 100 µM,31.5% (inactive)
same,growth,EKVX NSCLC,96.3% [100 µM] (inactive)
same,growth,SN12C renal; 10 µM,103% (inactive)
same,growth,SN12C renal; 100 µM,69.2% (inactive)
same,growth,UO-31 renal; 10 µM,97% (inactive)
same,growth,UO-31 renal; 100 µM,89.9% (inactive)
same,growth,TK-10 renal; 10 µM unless noted,134% [100 µM] (inactive)
same,growth,ACHN renal; 10 µM,92% (inactive)
same,growth,ACHN renal; 100 µM,82.5% (inactive)
same,growth,CAKI-1 renal; 10 µM,102% (inactive)
same,growth,CAKI-1 renal; 100 µM,65.7% (inactive)
O=c1[nH]nnc2cc(Cl)ccc12,growth,SK-MEL-2 melanoma; 10 µM unless noted,121% (inactive) and 144% (inactive)
same,growth,EKVX NSCLC,105% (inactive) and 97.3% (inactive)
same,growth,SN12C renal; 10 µM unless noted,105% (inactive) and 100% (inactive)
same,growth,UO-31 renal; 10 µM unless noted,70.5% (inactive) and 76.3% (inactive)
same,growth,TK-10 renal; 10 µM unless noted,99.3% (inactive) and 105% (inactive)
same,growth,ACHN renal; 10 µM unless noted,97.6% (inactive) and 101% (inactive)
same,growth,CAKI-1 renal; 10 µM unless noted,92.2% (inactive) and 95.8% (inactive)
same,growth,A498 renal,106% (inactive)
same,growth,CCRF-CEM leukemia,114% (inactive) and 103% (inactive)
COc1ccc(CCn2cnn3c(=O)c4ccccc4nc3c2=O)cc1OC,growth,SK-MEL-2 melanoma; 10 µM unless noted,107% (inactive) and 118% (inactive)
same,growth,EKVX NSCLC,106% (inactive)
same,growth,SN12C renal; 10 µM unless noted,107% (inactive) and 101% (inactive)
same,growth,UO-31 renal; 10 µM unless noted,93.3% (inactive) and 91.9% (inactive)
same,growth,TK-10 renal; 10 µM unless noted,114% (inactive) and 106% (inactive)
same,growth,ACHN renal; 10 µM unless noted,101% (inactive) and 109% (inactive)
same,growth,CAKI-1 renal; 10 µM unless noted,111% (inactive) and 97.8% (inactive)
same,growth,A498 renal,90.6% (inactive) and 129% (inactive)
same,growth,CCRF-CEM leukemia,97.6% (inactive)
same,growth,MOLT-4 leukemia,102% (inactive) and 112% (inactive)
O=C(Nc1ccccc1)OCC(CN1CCCCC1)OC(=O)Nc1ccccc1 (centres undefined),growth,SK-MEL-2 melanoma; 10 µM unless noted,85.6% (inactive) and 108% (inactive)
same,growth,EKVX NSCLC,82.5% (inactive)
same,growth,SN12C renal; 10 µM unless noted,77.5% (inactive) and 94% (inactive)
same,growth,UO-31 renal; 10 µM unless noted,53.5% (inactive) and 66.7% (inactive)
same,growth,TK-10 renal; 10 µM unless noted,93.2% (inactive) and 104% (inactive)
same,growth,ACHN renal; 10 µM unless noted,72.9% (inactive) and 92.8% (inactive)
same,growth,CAKI-1 renal; 10 µM unless noted,71.6% (inactive) and 86% (inactive)
same,growth,A498 renal,79.5% (inactive) and 68.7% (inactive)
same,growth,CCRF-CEM leukemia,82.3% (inactive)
CC1CC(O)CC(C)(C)C1.CC1CC(O)CC(C)(C)C1.CC1CC(O)CC(C)(C)C1.CC1CC(O)CC(C)(C)C1.[Ti] (centres undefined),growth,SK-MEL-2 melanoma; 10 µM unless noted,93.9% (inactive)
same,growth,EKVX NSCLC,93.6% (inactive)
same,growth,SN12C renal; 10 µM unless noted,82% (inactive)
same,growth,UO-31 renal; 10 µM unless noted,79% (inactive)
same,growth,TK-10 renal; 10 µM unless noted,104% (inactive)
same,growth,ACHN renal; 10 µM unless noted,111% (inactive)
same,growth,CAKI-1 renal; 10 µM unless noted,94.9% (inactive)
same,growth,A498 renal,106% (inactive)
same,growth,CCRF-CEM leukemia,112% (inactive)
Nc1nc(=S)c2[nH]cnc2[nH]1,growth,SK-MEL-2 melanoma; 10 µM unless noted,29.7% (inactive) and 42.5% (inactive)
same,growth,EKVX NSCLC,44.6% (inactive) and 36.6% (inactive)
same,growth,SN12C renal; 10 µM unless noted,29.5% (inactive) and 29.9% (inactive)
same,growth,UO-31 renal; 10 µM unless noted,16.4% (inactive) and 28.5% (inactive)
same,growth,TK-10 renal; 10 µM,10.3% (inactive) and 31.3% (inactive)
same,growth,TK-10 renal; 250 µM,-17% (active) and -85.4% (active)
same,growth,ACHN renal; 10 µM unless noted,18.7% (inactive) and 20.5% (inactive)
same,growth,CAKI-1 renal; 10 µM unless noted,4.02% (active) and 14.2% (inactive)
same,growth,A498 renal,32% (inactive)
same,growth,CCRF-CEM leukemia,7.32% (active) and 0.0411% (active)
same,growth,MOLT-4 leukemia,10.1% (inactive) and 0.426% (active)
C#CCOC(=O)C(N)CS (centres undefined),growth,SK-MEL-2 melanoma; 10 µM unless noted,115% (inactive)
same,growth,EKVX NSCLC,92.9% (inactive)
same,growth,SN12C renal; 10 µM unless noted,87.2% (inactive)
same,growth,UO-31 renal; 10 µM unless noted,82.5% (inactive)
same,growth,TK-10 renal; 10 µM,107% (inactive)
same,growth,TK-10 renal; 100 µM,103% (inactive) and 107% (inactive)
same,growth,ACHN renal; 10 µM unless noted,98.8% (inactive)
same,growth,CAKI-1 renal; 10 µM unless noted,99.9% (inactive)
same,growth,A498 renal,128% (inactive)
same,growth,CCRF-CEM leukemia,107% (inactive)
same,growth,MOLT-4 leukemia,108% (inactive)
